These results are taken from PubChem BioAssay (Tox21).

Inconclusive results are not listed. Where a call stands in place of a potency, no number is given. Active and inactive are the calls of the source. Calls come from the whole dose curve; as a rule, active = well fitted cell-killing curve with a large enough effect in the repeat runs; inconclusive = weak or mixed curves, or effect the other way; inactive = no such curve, though single readings can be large or run the other way.

The nature of this test: qHTS assay to identify small molecule agonists of the vitamin D receptor (VDR) signaling pathway - cell viability counter screen (AID 743224). Note: nearly all actives have a fitted effect of over 50% in size. Particulars: VDR-bla HEK293T viability, CellTiter-Glo luminescence, 16 h; series mostly up to 62.6 µM. The text has this:
U.S. Tox21 Program National Center for Advancing Translational Sciences [NCATS] NIH Chemical Genomics Center [NCGC] U.S. Environmental Protection Agency [EPA] National Institutes of Environmental Health Sciences [NIEHS] National Toxicology Program [NTP] U.S. Food and Drug Administration [FDA] Tox21 Assay Overview: The vitamin D receptor (VDR), a member of nuclear hormone receptor superfamily, plays a critical role in calcium homeostasis and bone metabolism. It is also involved in cell differentiation and growth, and thrombogenicity. […] The cytotoxicity of the Tox21 compound library against the VDR-bla cell line was tested in parallel by measuring the cell viability using CellTiter-Glo assay (Promega, Madison, WI) in the same wells.
Tox21 Assay Protocol Summary: VDR-bla cells were dispensed at 2,000 cells/6 uL/well into black wall/clear-bottom 1536-well plates using a Multidrop Combi (Thermo Fisher Scientific, Waltham, MA) dispenser. After the assay plates were incubated at a 37C and 5% CO2 for 4 h, 23 nL of compounds dissolved in DMSO, positive controls or DMSO only was transferred to the assay plate by a Pintool station (Kalypsys, San Diego, CA). The plates were incubated at 37C and 5% CO2 for 16 h. After 1 uL of LiveBLAzerTM B/G FRET substrate was added using a Bioraptr Flying Reagent Dispenser (FRD) workstation (Beckman Coulter, Indianapolis, IN, USA), the plates were incubated at room temperature for 2 h, and fluorescence intensity was measured by an Envision plate reader (PerkinElmer, Shelton, CT). For cell viability readout that measures cytotoxicity, 3 ul/well of CellTiter-Glo reagent was added into the assay plates using a FRD. After 30 min incubation at room temperature, the luminescence intensity in the plates was measured using a ViewLux (PerkinElmer) plate reader.
Background: In qHTS, concentration-response curves come from the screen itself.
As to `CC(=O)CC(=O)c1ccccc1`, the Potency entry was “inactive”.
Then `O=c1c2ccccc2nnn1CCl`, with “inactive”.
Then `C=C(C)C(=O)OCCN(C)C`, with “inactive”; and `CN1CCC(OC(c2ccccc2)c2ccccc2)CC1`, with “inactive”; and `Cc1occc1S`, with “inactive”.
Consider `CCCCCOC(=O)c1ccc(O)cc1`, for which the Potency result is “inactive”.
As for `CC(C)(C)c1cc(CO)cc(C(C)(C)C)c1O`, the Potency entry was “inactive”.
Then `CC(=O)Nc1ccc(/C=N/NC(N)=S)cc1`, with “inactive”; and `C1=Cc2ccccc2C1`, with “inactive”; and `CCOc1nc2cccc(C(=O)O)c2n1Cc1ccc(-c2ccccc2-c2nn[nH]n2)cc1`, with “inactive”.
With `CC(C)(Oc1ccc(Cl)cc1)C(=O)OCCCOC(=O)C(C)(C)Oc1ccc(Cl)cc1`, the Potency entry is “inactive”.
Then `O=c1[nH]cnc2ccccc12`, with “inactive”.
As to `N[C@H]1C(O)O[C@H](CO)[C@H](O)[C@@H]1O` (stereo not given in full), the Potency entry was “inactive”.
Then `Cc1ccc(C(C)c2ccc(C)c(C)c2)cc1C`, with “inactive”; and `CC(=O)OCCc1ccccc1`, with “inactive”.
As to `C[C@@H](C1=C(CCN(C)C)Cc2ccccc21)c1ccccn1`, the Potency result is “inactive”.
For `CC[C@@H]1C[C@H](N(Cc2cc(C(F)(F)F)cc(C(F)(F)F)c2)C(C)=O)c2cc(C(F)(F)F)ccc2N1C(=O)OC(C)C`, the Potency result is “inactive”.
Then `CC(C)NCC(O)COc1ccc(CC(N)=O)cc1` (stereo not given), with “inactive”; and `Cc1cc(CC(=O)O)c(C)n1-c1ccc(Cl)cc1`, with “inactive”.
Then `O=C(/C=C/c1ccc(O)c(O)c1)O[C@@H]1C[C@](O)(C(=O)O)C[C@@H](O)[C@H]1O`, with “inactive”.
`CCCCCCCCCO`: the Potency result is “inactive”.
Then `S=C(S)NCCNC(=S)S`, with “inactive”; and `Oc1ccc2c(c1)OCO2`, with “inactive”.
Then `O=C(O)c1cccc(N(Cc2cccnc2)c2ccc(OC(F)F)c(OC(F)F)c2)c1`, with “inactive”; and `COC(=O)CSc1cc(N=c2sc(=O)n3n2CCCC3)c(F)cc1Cl`, with “inactive”; and `CCCCC(CC)COCCCN` (stereo not given), with “inactive”.
Regarding `C=CC(C)(CCC=C(C)C)OC(=O)c1ccccc1` (stereo not given), the Potency entry was “inactive”.
Consider `Oc1ccc(C(O)CNCCCCCCNCC(O)c2ccc(O)c(O)c2)cc1O` (stereo not given), for which the Potency result was “inactive”.
Then `NCCCOCCOCCOCCCN`, with “inactive”; and `COC(Cc1ccccc1)OC`, with “inactive”.
As to `COc1ccccc1OC(=O)Oc1ccccc1OC`, the Potency entry is “inactive”.
As for `CC(=O)[C@@]1(O)CC[C@H]2[C@@H]3C[C@H](C)C4=CC(=O)CC[C@]4(C)[C@H]3CC[C@@]21C`, the Potency result is “inactive”.
Then `CNS(=O)(=O)Cc1ccc2[nH]cc(CCN(C)C)c2c1`, with “inactive”.
As for `CCOC(=O)C1=NN(c2ccccc2)C(=O)C1`, the Potency result was “inactive”.
Then `CC(C)c1cccc(C(C)C)c1NC(=O)NS(=O)(=O)c1cc(C(C)(C)O)co1`, with “inactive”; and `CCOC(=O)CC(=O)c1cc(F)c(Cl)nc1Cl`, with “inactive”; and `CC(C)c1ccc2c(C(C)C)cc(C(C)C)c(S(=O)(=O)O)c2c1`, with “inactive”.
On to `CN(C)CC[C@@H](c1ccc(Br)cc1)c1ccccn1`, for which the Potency entry is “inactive”.
Then `CC1(C)[C@H]2CC[C@]1(C)[C@H](O)C2`, with “inactive”.
Then `CCCCOC(=O)/C=C\C(=O)OCCCC`, with “inactive”.
